Only some compounds are listed: those with a hit (about 21% of all), similar ones and a draw of the others.
HCMV inh: blocks human cytomegalovirus replication; HFF cells, HCMV-luciferase reporter, 72 h; hits give low values; activity change, negative = inhibition, % at 57.5 µM; 4.5% of 410,000 active; AID 1259415; in the data active means activity change below about -60%; inconclusive means no clear call, values can overlap the other calls; inactive means above about -39%; further: on the % scale 0 is the no-effect control and ±100 the full control effect
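Human foreskin fibroblasts infected with luciferase-reporter HCMV at MOI 1 PFU/cell, compounds at two doses. Luciferase measured 72 h post infection; normalized to buffer-only basal and Salinomycin (10uM) controls.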
HCV inhibitor: inhibitors of hepatitis C virus infection. Huh7.5.1 HCVcc-Cre infection, luciferase reporter, 44 h. Potency, µM (series often up to 41.8 µM), for inactives: at the highest dose activity change, negative = inhibition, usual class: inhibitors. 3.4% of 340,000 active. AID 651820; further: potency means the concentration at half of the fitted maximal effect; on the % scale 0 is the no-effect control and ±100 the full control effect
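Cells seeded at 1,000/well and cultured 4 h, then compounds added followed by HCVcc-Cre virus (~0.5 moi). After 44 h further culture, luciferase substrate was added, plates held 15 min at room temperature, and luminescence read for 15 sec.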
CHX counter: affects cycloheximide protein synthesis inhibition readout, counter-screen. cell reporter, cycloheximide protein synthesis inhibition counterscreen. max response, %. 12% of 300,000 active. AID 2314; in the data active means max response mostly above about 13%, no sharp cut-off; inactive means mostly below about 14%; further: read at 38.3 µM for the half of the compounds with a filed dose; 0% is about no effect
Shiga toxin inh: Shiga toxin inhibition; Vero cells, Shiga toxin protein synthesis inhibition reporter; inhibition, % at 38.7 µM; 9.2% of 290,000 active; AID 2315; in the data active means inhibition mostly above about 28%, no sharp cut-off; inactive means mostly below about 43%; further: 0% is about no effect
Pf growth 96h: P. falciparum growth inhibition at 96 hour, primary screen for plastid delayed-death inhibitors | P. falciparum luciferase reporter growth, 96 h | Potency, µM (titrated, usually from 28.7 µM), for inactives: top-dose activity change, negative = inhibition, usual class: inhibitors | 6.9% of 320,000 active; further: potency means the concentration at half of the fitted maximal effect; on the % scale 0 is the no-effect control and ±100 the full control effect
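Infected RBCs, 2% Hct / 0.05% parasitemia final; luciferase-reporter P. falciparum; cpd 96 h, 37 C, 5% CO2; luciferase detection reagent; luminescence.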
Pf growth 48h: P. falciparum growth inhibition at 48 hours (one generation); P. falciparum luciferase growth in erythrocytes, 48 h; Potency, µM (highest dose often 28.7 µM), inactives show at the highest dose activity change, negative = inhibition, hits mostly inhibitors; 5.9% of 310,000 active; AID 504832; further: potency means the concentration at half of the fitted maximal effect; on the % scale 0 is the no-effect control and ±100 the full control effect
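In quantitative HTS format, infected erythrocytes bearing luciferase-reporter parasites were treated for a single generation at 37 C. Luminescence after adding detection reagent served as the growth measure.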
* hit, by the source's call; ? = inconclusive; · = not tested or not shown; [ ] = remark or other dose. Unless noted, the call rests on the fitted dose curve; in most records, active means well fitted inhibition curve with a large enough effect; inconclusive means small, poorly fitted or top-dose-only effect, or another doubt; inactive means no such curve, though single readings can be large or run the other way.

SMILES	HCMV inh	HCV inhibitor	CHX counter	Shiga toxin inh	Pf growth 96h	Pf growth 48h
COc1cc(OC)cc(-c2nnc(Nc3nc4c(F)cccc4s3)o2)c1	-37	-35%	5	14	12µM*	-3%
CN(CCNC(=O)c1cccc(N2CCCC2=O)c1)Cc1ccccc1	5	-1%	-5	-4	44%	·
N/C(=N\OC(=O)c1ccc(Cl)c(Cl)c1)c1ccccn1	114	17%	19*	107*	65%	-52%
O=C(Nc1ccccc1)NC1CCCCCCC1	12	-12%	·	·	·	·
C[C@@H]1[C@H]2[C@@H]3CC[C@@H](C3)[C@H]2CN[C@H]1c1cn(Cc2ccccc2)c2ccccc12	-5	22µM*	·	·	·	·
Cc1cccc(CSc2ncnc3ccccc23)c1	-15	?	22*	62*	43%	16%
CC/C(=N/Nc1cccc(Cl)c1)c1cnnc(SC)n1	-15	?	-2	-2	?	?
COc1ccc(-n2ncc3c(=O)n(CC(=O)NC(C)C)cnc32)cc1	26	6%	0	-11	7.4µM*	0%
Cc1nc2ccccn2c1C(=O)NN	5	3%	-1	-4	-4%	4%
Cc1ccc(C2(C)NC(=O)N(CC(=O)Nc3cc(S(=O)(=O)N4CCOCC4)ccc3C)C2=O)cc1 (centres undefined)	-101*	7%	-2	-7	?	-14%
O/C=c1\ccc2cccc3nc(C(F)(F)F)nc1c23	-26	?	6	-9	32%	-2%
COCCn1c(C)cc(/C=C2/SC(=O)N(C(C)C(=O)OC)C2=O)c1C (centres undefined)	-23	-4%	53*	89*	177%	144%
O=C(/C=C/c1ccccc1)Nc1cccnc1Cl	35	-26%	42*	105*	178%	187%
Cc1cccc(C)c1N1C(=O)c2ccccc2NC(=O)C1C(=O)NCc1ccco1 (centres undefined)	0	·	·	·	·	·
CCOc1ccc(NC(=O)Cn2nnc3c(cnn3-c3ccc(F)cc3)c2=O)cc1	12	-29%	-3	-2	?	-10%
CCC(=O)N1CCc2cc(CNS(=O)(=O)c3ccc(C(C)C)cc3)ccc21	-4	·	·	·	·	·
CN1C(=O)CC(c2ccccc2)Nc2ccccc21 (centres undefined)	57	5%	3	27	27%	15%
Cc1ccccc1Nc1nc(N)nc(COC(=O)[C@@H](NC(=O)c2ccccc2Cl)C(C)C)n1	8	0%	·	·	?	?
COc1cccc(NC(=O)CC2COc3ccccc3O2)c1 (centres undefined)	36	-1%	30	29	·	11%
CC(C)NC(=O)Nc1ccc2c(c1)N(C)C(=O)c1ccccc1S2	10	·	·	·	·	·
CN1CC[C@@H]2C(=O)N3CCc4ccc(-c5ccc6c(c5)OCO6)cc4[C@@H]3C[C@@H]21	27	6%	·	·	·	·
COCC(=O)Nc1ccc(Br)cc1C	5	4%	5	-3	5.9µM*	12%[5.75 µM]
CCC(=O)Nc1ccc(N2CCCCC2)cc1	-27	21%	37*	65	17%	·
Cc1nc(-c2ccccc2)nc2n[nH]c(N)c12	9	17%	·	·	·	·
CC(=O)Nc1ccc(NC(=O)Nc2ccccc2C)cc1	7	13%	17	-2	26%	58%
SMILES	HCMV inh	HCV inhibitor	CHX counter	Shiga toxin inh	Pf growth 96h	Pf growth 48h
O=C(CSc1nc2c([nH]c3ccccc32)c(=O)n1-c1ccc(Cl)cc1)N1CCOCC1	12	·	·	·	·	·
O=C(c1ccccc1)N1N=C(c2ccccc2)CC1c1ccccc1O (centres undefined)	-62*	-12%	-5	-7	-6%[5.75 µM]	?
COc1ccc(C(=O)N=C2SC3CS(=O)(=O)CC3N2Cc2ccc(F)cc2)cc1 (centres undefined)	-26	7%	16	15	4%	?
O=C1/C(=C\c2cccc([N+](=O)[O-])c2O)SC(=S)N1Cc1ccccc1	-64*	-16%	7	-13	29%	?
COc1cccc(C(=O)NC2CCCc3c2cnn3-c2ccc(C)c(C)c2)c1OC (centres undefined)	-30	?	-2	-4	?	-3%
CC(C)(C)OC(=O)N(c1cccc2cccnc12)S(=O)(=O)c1ccccc1Br	·	·	9	-9	·	·
Clc1ccc(Cn2c(/C=C/c3ccco3)nc3ccccc32)cc1	-32	?	216*	187*	?	?
Cc1nnc(NS(=O)(=O)c2ccc(F)cc2)s1	-15	16%	·	·	·	·
N#CC(c1cccc(Cl)c1)c1ccc2c(C(F)(F)F)cc(C(F)(F)F)nc2n1 (centres undefined)	-104*	2.8µM*	20	4	?	?
Cc1csc(NC(=O)c2cccc(C)c2C)n1	-30	-12%	38*	55	388%	159%
CCC(=O)N[C@@H]1CC[C@@H](CCNC(=O)Nc2ccc(F)cc2)O[C@@H]1CO	-8	·	·	·	·	·
Cc1ccc(C)c(NC(=S)N2CCN(c3ccccn3)CC2)c1	-18	5%	0	-8	?	-6%
COc1ccc(/C=N/N2CCOCC2)cc1O	-19	9%	28*	48*	31%	32%
Cc1cccn2c(=O)c(C(=O)NCc3ccc(F)cc3)c(O)nc12	-3	·	·	·	·	·
O=C(CCS(=O)(=O)c1ccc(Br)cc1)N1CCN(c2ccc(Cl)cc2)CC1	-79*	-10%	-7	-17	?	18%
Cc1cc(CSCc2ccc(Cl)cc2)no1	·	3%	23*	24	97%	21%
CCN1C/C(=C/c2cccc([N+](=O)[O-])c2)C(=O)/C(=C/c2cccc([N+](=O)[O-])c2)C1	-103*	?	-7	1	2.3µM*	1.7µM*
Clc1ccc(-n2nnnc2-c2cnc(-c3ccncc3)nc2-c2cccs2)cc1	-62*	22µM*	-5	13	?	4.7µM*
CCN1C(=O)c2ccccc2Sc2ccc(NC(=O)Nc3ccc(C(C)=O)cc3)cc21	-26	·	·	·	·	·
CC(C)C(=O)NC(=S)Nc1ccc(S(=O)(=O)NC2CCCCC2)cc1	-25	-20%	5	19	17µM*	4%
Cc1ccccc1Nc1nnc(SCc2cc([N+](=O)[O-])cc3c2OCOC3)s1	?	?	6	-5	4.7µM*	·
COc1ccc(NC(=O)CN2CCCCC2)cc1	25	?	34*	66	13%	30%
Nc1ccc(Oc2ccccc2-c2ccccc2)cc1	-82*	-6%	·	·	·	·
Cc1ccc(C(=O)NC(=S)Nc2ccc(N3CCOCC3)cc2)c(C)c1	?	-14%	8	7	?	?
CCOc1ccc(OCC(=O)NCCS(=O)(=O)N2CCN(c3ccc(OC)cc3)CC2)cc1	-36	·	·	·	·	·
Cc1ccc(-c2nnc(SCC(=O)NCCN3C(=O)CSC3=O)n2C)cc1	0	6%	·	·	26%	5%
O=C(Nc1cccc([N+](=O)[O-])c1)NC1CCCCCCC1	4	?	32*	81*	-17%	38%

Screens: PubChem BioAssay, National Center for Advancing Translational Sciences (NCATS)
